Records with an inconclusive call do not appear. Active and inactive are the calls of the source. Rule for the calls: active = hit-call score of the fitted dose curve at least 0.9, where 1 is the maximum; inconclusive = response in the unintended direction; inactive = score below 0.9.
Test: Tanguay_ZF_120hpf_TRUN_legacy: (Legacy) Oregon State University Tanguay Lab 120 Hour Post-fertilization zebrafish Assay for Truncated Body (AID 2283655)
Experimental: Tanguay_ZF_120hpf_legacy is a whole embryo, multiplexed endpoint assay using zebrafish larvae exposed for 120 hours post fertilization on a 96-well plate.Tanguay_ZF_120hpf_TRUN_legacy is one of one assay component(s) measured or calculated from the Tanguay_ZF_120hpf_legacy assay. It is designed to make measurements of zebrafish development as detected with brightfield microscopy of developing zebrafish embryos.Data from the assay component Tanguay_ZF_120hpf_TRUN_legacy was analyzed into 1 assay endpoints. This assay endpoint, Tanguay_ZF_120hpf_TRUN_legacy, was analyzed in the positive analysis fitting direction relative to DMSO as the negative control and baseline of activity. Using a type of morphology reporter, gain-of-signal activity can be used to understand changes in developmentals as they relate to the whole embryo. To generalize the intended target to other relatable targets, this assay endpoint is annotated to the zebrafish development intended target family, where the subfamily is embryonic morphogenesis.
Zebrafish husbandry: Tropical 5D wild-type adult zebrafish were housed in at an approximate density of 1000 per 100 gallon tank at the Sinnhuber Aquatic Research Laboratory, Oregon State University, Corvallis, OR. Each tank was kept at standard laboratory conditions of 28C on a 14-h light/10-h dark photoperiod in fish water consisting of reverse osmosis water supplemented with a commercially available salt (Instant Ocean). Spawning funnels were placed into the tanks the night prior, and embryos were collected and staged. To increase bioavailability, the chorion was enzymatically removed using pronase (63.6mg/ml, >/= 3.5U/mg, Sigma-Aldrich: P5147) at 4 hours post fertilization (hpf) using a custom automated dechorionator.Chemical exposures: Six hpf dechorionated embryos were placed 1 embryo per well in a 96-well plate prefilled with 90 ul of EM using automated embryo placement systems (AEPS). Ten microliters of each row of dilution plate 2 was added to 2 exposure plates. The final DMSO concentration used was 0.64% (vol/vol). Thirty-two embryos were also exposed to 5uM trimethyltin chloride (positive control). Plates were sealed to prevent evaporation and foil covered to reduce light exposure and kept in a 28C incubator. Embryos were statically exposed until 120 hpf. At 24 hpf, embryos were assessed for photomotor response using a custom photomotor response analysis tool (PRAT) and for developmental toxicity endpoints (MO24: mortality at 24 hpf, DP: developmental progression, SM: spontaneous movement, and NC: notochord distortion). At 120 hpf, locomotor activity was measured using Viewpoint Zebralab and assessed for 18 endpoints. Zebrafish acquisition and analysis program (ZAAP), a custom program designed to inventory, acquire, and manage zebrafish data, was used to collect developmental endpoints as either present or absent (i.e., binary responses were recorded). If mortality occurred for an embryo (at either 24 or 120 hpf), the non-mortality endpoints were not measured.

Structure (SMILES) | outcome | AC50
CCCCOC(=O)CCCCCCCCC(=O)OCCCC | inactive | 
Clc1cc(Cl)c(Cl)cc1Cl | inactive | 
CCCCCCOCCO | inactive | 
Cc1cc(NC(=O)C(=O)O)cc(C)c1Oc1ccc(O)c2c1CCC2 | inactive | 
CCCCN(CCCC)CCCC | inactive | 
Cc1nc(-c2ccc3c(c2)CCN(CCC2CCC(NC(=O)/C=C/c4ccc(F)cc4)CC2)CC3)no1 (stereo not given) | inactive | 
COC(=O)c1ccc(O)cc1 | inactive | 
COCCOC[C@H](CC1(C(=O)NC2CCC(C(=O)O)CC2)CCCC1)C(=O)Oc1ccc2c(c1)CCC2 (stereo not given in full) | inactive | 
CC1=C(/C=C/C(C)=C/C=C/C(C)=C/CO)C(C)(C)CCC1 | inactive | 
Cc1c(C(=O)O)c(O)cc2c1C(=O)c1c(O)c([C@@H]3O[C@H](CO)[C@@H](O)[C@H](O)[C@H]3O)c(O)c(O)c1C2=O | inactive | 
Nc1ccc2c(c1)C(=O)c1ccccc1C2=O | inactive | 
Nc1nc(N)c2nc(CNc3ccc(C(=O)N[C@@H](CCC(=O)O)C(=O)O)cc3)cnc2n1 | inactive | 
NC(=O)Cn1c(=O)cc(CCN2CCN(c3nccc4sccc34)CC2)c2ccc(F)cc21 | inactive | 
Cc1ccc(N(C)C)cc1 | inactive | 
O=C(O)Cc1ccccc1Nc1c(Cl)cccc1Cl | inactive | 
NCCO | inactive | 
C[Si]1(C)O[Si](C)(C)O[Si](C)(C)O[Si](C)(C)O1 | inactive | 
Oc1ccc2c(c1)OC[C@@H](N1CCC(O)(c3ccc(F)cc3)CC1)[C@H]2O | inactive | 
Cc1oc(-c2ccccc2)nc1CCOc1cccc2c1ccn2CCC(=O)O | inactive | 
COc1ccc(S(=O)(=O)N2C(=O)[C@@](c3ccccc3OC)(N3C[C@H](O)C[C@H]3C(=O)N(C)C)c3cc(Cl)ccc32)c(OC)c1 | inactive | 

Structure (SMILES) | outcome | AC50
CCCCCCCC=O | inactive | 
CCCCCCCCCCCC(=O)OC | inactive | 
COc1ccc(C)cc1N | inactive | 
Cc1cc(=O)[nH]c(=S)[nH]1 | inactive | 
COCCOCCOC | inactive | 
CCCCCCCCCCC | inactive | 
CCCCc1ccc2c(n1)[C@@H](c1ccc(OC)cc1C[C@H](C)C(=O)O)[C@H](C(=O)O)[C@H]2c1ccc2c(c1)OCO2 | inactive | 
CN[C@H]1CC[C@@H](c2ccc(Cl)c(Cl)c2)c2ccc(S(N)(=O)=O)cc21 | inactive | 
CC(CO)OC(C)CO (stereo not given) (tested in a mixture with another compound) | inactive | 
CCCCCC(=O)O | inactive | 
C=CCc1ccc(O)c(OC)c1 | inactive | 
CCCc1cc(=O)[nH]c(=S)[nH]1 | inactive | 
CCNc1cccc(C)c1 | inactive | 
COc1cc(C=O)ccc1O |  | 50 µM (active)
FC(F)(F)C(F)(F)C(F)(F)C(F)(F)C(F)(F)C(F)(F)CCI | inactive | 
CC1(C)CC(N=C=O)CC(C)(CN=C=O)C1 (stereo not given) | inactive | 
CC(=O)OCCOCCOCCOC(C)=O | inactive | 
Cc1ccc(C)c(O)c1C | inactive | 
C=CCOC(=O)c1ccccc1C(=O)OCC=C | inactive | 
Cc1cccc(C)c1O | inactive | 

From PubChem BioAssay (EPA / NIEHS)
